These results are taken from the supplement of paper PMC10503962.

The experiment has as its system Trichuris muris adult worms. Kind of experiment: mean motility score (Paragon pixel variance) of adult worms (arbitrary units); higher = more motile worms, i.e. less anthelmintic effect; extreme values may be limits of the assay. Particulars: 100 µM; 24 h. In a few lines: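 Adult Trichuris muris worms were collected from infected NOD SCID mice and placed one per well in 96-well plates containing 100 μL RPMI-1640 with antibiotics and drug at 100 μM (1% v/v DMSO), then incubated for 24 h at 37°C and 5% CO2. Each plate was filmed on an automated phenotyping platform, capturing 200 frames 100 ms apart. The motility score came from Paragon pixel-variance analysis and was averaged over replicate wells. Every drug was tested with three worms in three wells on three separate occasions, alongside vehicle and positive controls.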
The compound `CC(C)(C)NCC(O)c1ccc(O)c(CO)c1.O=S(=O)(O)O` (configuration not stated) [albuterol sulfate] had a mean motility score of 1690.
As for `Cc1[nH]c2ccccc2c1CCNCc1ccc(/C=C/C(=O)NO)cc1` [panobinostat], the figure is 2620.
As for `CN(C)CCC=C1c2ccccc2CCc2ccccc21.Cl` [amitriptyline hydrochloride], the figure is 0; as for `c1ccc(-c2ccc(C(c3ccccc3)n3ccnc3)cc2)cc1` (configuration not stated) [bifonazole], 20.
To `CC(=O)OCC(=O)[C@@]1(O)CC[C@H]2[C@@H]3CCC4=CC(=O)CC[C@]4(C)[C@H]3[C@@H](O)C[C@@]21C` [hydrocortisone acetate] belongs 3080.
With `NC(CO)(CO)CO` [tromethamine], the mean motility score came out at 2770.
To `O=C(CCCN1CCC(O)(c2ccc(Cl)cc2)CC1)c1ccc(F)cc1` [haloperidol] belongs 2820; to `COc1ccccc1N1CCN(CC(O)COc2cccc3ccccc23)CC1` (configuration not stated) [naftopidil], 3040.
Compound `Cc1ccc(-c2cc(C(F)(F)F)nn2-c2ccc(S(N)(=O)=O)cc2)cc1` [celecoxib] returned a mean motility score of 0.
To `CCC1(c2ccccc2)C(=O)NCNC1=O` [primidone] belongs 3160.
`CCOC(=O)c1ncn2c1CN(C)C(=O)c1cc(F)ccc1-2` [flumazenil] gave a mean motility score of 3230.
To `O=C1c2ccccc2C(=O)C1c1ccccc1` [phenindione] belongs 4420.
As for `CC12CC3CC(C)(C1)CC(N)(C3)C2.Cl` [memantine hydrochloride], the figure is 2620; as for `Cc1ccnc2c1NC(=O)c1cccnc1N2C1CC1` [nevirapine], 2540; as for `CC(=O)Oc1cccc2c1C(=O)c1c(OC(C)=O)cc(C(=O)O)cc1C2=O` [diacerein], 0.
As for `Cc1cc(CC(=O)[O-])n(C)c1C(=O)c1ccc(Cl)cc1.[Na+]` [zomepirac sodium], the figure is 2840; as for `CCCCCNC(=N)N/N=C/c1c[nH]c2ccc(OC)cc12.O=C(O)/C=C\C(=O)O` [tegaserod maleate], 0; as for `NCCNCCNCCN` [trientine], 2070.
Take `COc1ccc2cc(CCC(C)=O)ccc2c1` [nabumetone]: the mean motility score is 2720.
`COC(=O)c1ccccc1O` [methyl salicylate] showed a mean motility score of 3260.
To `c1ccc(CC2=NCCN2)cc1` [tolazoline] belongs 1230.
To `O=C1NCCN1CCN1CCC(c2cn(-c3ccc(F)cc3)c3ccc(Cl)cc23)CC1` [sertindole] belongs 0; to `CCCCCCCCCCCCCCCCO` [cetyl alcohol], 1880.
To `Br.CCCCCCCCCCCCCCCC[N+](C)(C)CCN(Cc1ccc(OC)cc1)c1ncccn1` [thonzonium bromide] belongs 0; to `Cc1nc(O)c(C#N)cc1-c1ccncc1` [milrinone], 4250.
`OCCN(CCO)c1nc(N2CCCCC2)c2nc(N(CCO)CCO)nc(N3CCCCC3)c2n1` [dipyridamole] showed a mean motility score of 2870.
To `CC(C)(C)c1nc(-c2cccc(NS(=O)(=O)c3c(F)cccc3F)c2F)c(-c2ccnc(N)n2)s1` [dabrafenib] belongs 6.
